Screens: PubChem BioAssay, Broad Institute
INS-1E GSIS act = primary screen for activators of insulin secretion dependent on glucose, INS-1E cells, GLuc reporter luminescence; 370,000 tested, 0.61% active; activation, % at 16.6 µM; INS-1E GLuc reporter insulin secretion, 2-3 h;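 active = lowest replicate activation of at least 40%, so every replicate reaches that level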
RAD52 inh = RAD52 (human) annealing inhibition; P43351; recombinant RAD52 DNA annealing, FRET fluorescence; inhibition, % at 18.7 µM; 360,000 tested, 0.46% active; AID 651710;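 active = every replicate showing at least 50% inhibition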
RAD54 branch = RAD54 (human) branch migration inhibition; Q92698; RAD54 Holliday junction branch migration, FAM/BHQ fluorescence; inhibition, % at 10.4 µM; 360,000 tested, 0.14% active; AID 602329;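 active = mean normalized replicate activity at least 40 and at least half of replicates scoring 40 or more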;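 also: inhibitors cause a drop in the FAM fluorescence signal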
AF4-AF9 inh = MLL-AF4/AF9 protein interaction inhibition. AlphaScreen, biotin-AF4 peptide binding to FLAG-AF9. inhibition, % at 10 µM. 350,000 tested, 0.47% active;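 active = every replicate reaching a set inhibition limit, whatever the replicate mean, cut at about 25% in these data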
PGC1a acetyl inh = PGC1a acetylation modulation, inhibitor mode | U2OS PGC1a acetylation, AlphaScreen anti-acetyl-lysine; with virally co-expressed GCN5 acetyltransferase | inhibition, % at 15.6 µM | 350,000 tested, 0.17% active | AID 651687;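 active = every replicate shows inhibition of at least 40%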
ERAP1 HTS inh = inhibitors of human ERAP1 aminopeptidase; Q9NZ08; recombinant ERAP1, Leu-AMC fluorescence, 60 min; inhibition, % at 10.7 µM; 340,000 tested, 0.15% active;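 active = mean replicate inhibition of at least 30%, or all replicates individually reaching that 30% level; inactive = mean below 30% and not every replicate reaching it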
Target sequence (Q9NZ08 whole entry, looked up): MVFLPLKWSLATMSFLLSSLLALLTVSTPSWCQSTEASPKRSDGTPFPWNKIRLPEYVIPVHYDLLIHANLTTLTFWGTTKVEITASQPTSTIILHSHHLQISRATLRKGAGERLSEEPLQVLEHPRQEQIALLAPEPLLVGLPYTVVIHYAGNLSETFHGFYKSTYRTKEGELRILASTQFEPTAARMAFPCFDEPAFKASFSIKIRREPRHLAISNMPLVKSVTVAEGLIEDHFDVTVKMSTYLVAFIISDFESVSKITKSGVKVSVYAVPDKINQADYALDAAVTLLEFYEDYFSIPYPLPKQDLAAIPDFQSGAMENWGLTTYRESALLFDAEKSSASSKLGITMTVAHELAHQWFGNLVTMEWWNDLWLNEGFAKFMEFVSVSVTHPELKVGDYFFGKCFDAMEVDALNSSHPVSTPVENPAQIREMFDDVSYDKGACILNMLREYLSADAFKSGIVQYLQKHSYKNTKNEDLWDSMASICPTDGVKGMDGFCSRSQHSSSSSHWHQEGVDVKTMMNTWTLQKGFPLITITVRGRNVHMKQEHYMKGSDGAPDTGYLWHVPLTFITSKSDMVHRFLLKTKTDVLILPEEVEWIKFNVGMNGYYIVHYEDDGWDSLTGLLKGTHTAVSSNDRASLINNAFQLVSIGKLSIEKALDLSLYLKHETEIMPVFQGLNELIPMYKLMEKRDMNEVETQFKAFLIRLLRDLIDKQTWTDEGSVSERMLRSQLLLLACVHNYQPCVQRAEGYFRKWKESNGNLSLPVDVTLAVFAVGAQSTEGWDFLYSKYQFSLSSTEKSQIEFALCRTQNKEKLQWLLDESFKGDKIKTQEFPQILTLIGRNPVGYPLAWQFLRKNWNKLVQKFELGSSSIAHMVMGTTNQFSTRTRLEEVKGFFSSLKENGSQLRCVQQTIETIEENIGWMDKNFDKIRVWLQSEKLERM
Each line names hits and unclear results; the compound was inactive in the other large screens; ! = not confirmed by another sample. Most compounds without a hit are left out; they make up all but 1.4% or so of the library.

CNc1ccc2nc3ccccc3[n+](C)c2c1	RAD54 branch 98.3 (no result: PGC1a acetyl inh)
CCCN1[C@@H]2c3ccc(-c4ccc(F)cc4)c(=O)n3C[C@H]1[C@H](CO)[C@H]2C(=O)OC	RAD52 inh 56.7
CC(=O)N1C[C@@H]2C(c3ccc(Br)cc3)[C@H](C1)N2CC1CC1 (stereo partly specified)	none (no result: RAD52 inh, RAD54 branch, AF4-AF9 inh, PGC1a acetyl inh, ERAP1 HTS inh)
CS(=O)(=O)N1C[C@@H]2C(c3ccc(Br)cc3)[C@H](C1)N2CC1CC1 (stereo partly specified)	none (no result: RAD52 inh, RAD54 branch, AF4-AF9 inh, PGC1a acetyl inh, ERAP1 HTS inh)
CC(=O)O[C@H]1C[C@@H]2OC3C=C(C)CCC3(C)[C@@]1(C)[C@@]21CO1 (stereo partly specified)	PGC1a acetyl inh 83.8 (no result: INS-1E GSIS act, RAD54 branch)
C/C=C/c1ccc(C2[C@@H]3CN(C(=O)CN(C)C)C[C@H]2N3)cc1 (stereo partly specified)	RAD52 inh 57.8! (no result: RAD54 branch)
C[C@H]1CCC[C@@H](O)CCC/C=C/c2cc(O)cc(O)c2C(=O)O1	none (no result: RAD52 inh, AF4-AF9 inh, PGC1a acetyl inh, ERAP1 HTS inh)
CNc1cc(Cl)c2nonc2c1[N+](=O)[O-]	INS-1E GSIS act 51.0, PGC1a acetyl inh 68.2 (no result: RAD54 branch)
C[C@H](CO)N1C[C@H](C)[C@@H](CN(C)C(=O)Oc2ccccc2)OCc2ccccc2-c2c(n(C)c3ccccc23)C1=O	none (no result: RAD52 inh, RAD54 branch, AF4-AF9 inh, PGC1a acetyl inh, ERAP1 HTS inh)
COC(=O)[C@@H]1[C@@H](CO)[C@@H]2Cn3c(ccc(-c4ccc(F)cc4)c3=O)[C@H]1N2Cc1ccccc1	none (no result: PGC1a acetyl inh)
COC(=O)[C@@H]1[C@@H](CO)[C@@H]2Cn3c(ccc(-c4ccccc4F)c3=O)[C@H]1N2Cc1ccncc1	RAD52 inh 106.9
CCCN1[C@@H]2Cn3c(ccc(-c4ccc(OC)cc4)c3=O)[C@H]1[C@@H](C(=O)OC)[C@@H]2CO	none (no result: PGC1a acetyl inh)
C[C@]1(O)CC[C@H]2[C@@H]3CCC4=CC(=O)CC[C@]4(C)[C@@]3(F)[C@@H](O)C[C@@]21C	INS-1E GSIS act 80.4 (no result: AF4-AF9 inh)
Cc1cccc(S(=O)(=O)N2[C@@H]3c4ccc(-c5ccc(F)cc5)c(=O)n4C[C@H]2[C@H](CO)[C@H]3C(=O)O)c1	none (no result: RAD52 inh, RAD54 branch, PGC1a acetyl inh, ERAP1 HTS inh)
CC1(O)CCC2C3CCC4=CC(=O)CCC4(C)C34OC4CC21C (stereo unspecified)	none
CN1CCN(c2ccc([N+](=O)[O-])c(N/N=C3\CN4CCC3CC4)c2)CC1	RAD54 branch 69.9 (no result: INS-1E GSIS act, RAD52 inh, AF4-AF9 inh, ERAP1 HTS inh)
CC(N)C(=O)NC1C2C(=C(O)CC(O)C2O)C(=O)OC1(C)C(Cl)Cl (stereo unspecified)	PGC1a acetyl inh 74.0 (no result: RAD54 branch)
CSCCC(c1nnnn1Cc1ccccc1)N1CCC(n2c(=O)[nH]c3ccccc32)CC1 (stereo unspecified)	none
CC(=O)OC1CC2OC3C=C(C)CCC3(C)C1(C)C21CO1 (stereo unspecified)	PGC1a acetyl inh 87.2
C[n+]1c2ccccc2nc2ccc(NCCO)cc21	RAD54 branch 75.3 (no result: PGC1a acetyl inh)
CC[C@H](C)[C@@H]1NC(=O)CNC(=O)c2csc(n2)[C@H](C(C)(C)O)OC(=O)C(C)(C)[C@H](CCCC(C)(Cl)Cl)OC(=O)c2csc1n2	PGC1a acetyl inh 59.7 (no result: INS-1E GSIS act)
Cc1[nH]c2ccccc2c1CCNCc1cccnc1	INS-1E GSIS act 48.3
CC1CN1c1cc2c(c3c1ccn3C)C1CCC2C1 (stereo unspecified)	AF4-AF9 inh 39.6 (no result: INS-1E GSIS act)
C=CCN1[C@@H]2CN(C(=O)NC(C)C)C[C@H]1C2c1ccccc1 (stereo partly specified)	none (no result: RAD52 inh, RAD54 branch, AF4-AF9 inh, PGC1a acetyl inh, ERAP1 HTS inh)
C[N+]1(C)CCC(OC(=O)C(c2ccccc2)c2ccccc2)CC1	ERAP1 HTS inh 92.4 (no result: INS-1E GSIS act)
C/C=C/c1ccc(C2[C@@H]3CN(C(=O)c4cnccn4)C[C@H]2N3)cc1 (stereo partly specified)	none (no result: RAD54 branch)
OC[C@H]1Nc2ccc(C#Cc3cccnc3)cc2[C@H]2NCC[C@H]21	none (no result: RAD54 branch)
COC(=O)[C@H]1[C@H](CO)[C@H]2Cn3c(ccc(-c4ccccc4F)c3=O)[C@@H]1N2Cc1ccncc1	RAD52 inh 123.0
O=c1[nH]c2ccccc2n1C1CCN(C(CCc2ccccc2)c2nnnn2Cc2ccccc2)CC1 (stereo unspecified)	PGC1a acetyl inh 103.5
C[N+]1(C)[C@@H]2CC[C@H]1CC(OC(=O)[C@@H](CO)c1ccccc1)C2 (stereo partly specified)	none
O=C(Cc1ccccc1)N1CCCCN2[C@@H](CO)[C@H](c3ccc(C#CC4(O)CCCC4)cc3)[C@@H]2C1	none
CC(C)NC(=O)N1C[C@@H]2C(c3ccccc3)[C@H](C1)N2CC1CC1 (stereo partly specified)	none (no result: RAD52 inh, RAD54 branch, AF4-AF9 inh, PGC1a acetyl inh, ERAP1 HTS inh)
OCCNc1c2c(nc3ccccc13)CCCC2	none (no result: INS-1E GSIS act, RAD52 inh, AF4-AF9 inh, ERAP1 HTS inh)
O=C(Cc1cccnc1)N1CCCCN2[C@H](CO)[C@@H](c3ccc(/C=C/c4ccccc4)cc3)[C@H]2C1	AF4-AF9 inh 26.8
COc1ccc(CC2C(=O)NC(C)C(=O)N(C)C3C(=O)N(C)C(Cc4ccc(O)c(c4)Oc4ccc(cc4)C3O)C(=O)NC(C)C(=O)NC(C)C(=O)N2C)cc1 (stereo unspecified)	PGC1a acetyl inh 76.1 (no result: INS-1E GSIS act, RAD54 branch)
O=C(Cc1cccnc1)N1CCCCN2[C@@H](CO)[C@@H](c3ccc(C#CC4CC4)cc3)[C@@H]2C1	none (no result: INS-1E GSIS act)
CC1=CC2OC3CC4OC(=O)C=CC=CC(=O)OCCC(C)C(O)C(=O)OCC2(CC1)C4(C)C31CO1 (stereo unspecified)	PGC1a acetyl inh 77.4 (no result: INS-1E GSIS act, RAD54 branch)
C[C@H]1CCC/C=C/C2C[C@H](O)CC2[C@H](O)/C=C/C(=O)O1 (stereo partly specified)	PGC1a acetyl inh 72.2 (no result: INS-1E GSIS act, RAD52 inh, AF4-AF9 inh, ERAP1 HTS inh)
COc1ccc(C#Cc2ccc([C@H]3[C@H](CO)N4CCCCN(C(=O)Cc5ccncc5)C[C@@H]34)cc2)cc1	none
O=C(Cc1cccnc1)N1CCCCN2[C@H](CO)[C@@H](c3ccc(/C=C/c4ccccc4)cc3)[C@@H]2C1	none
CC1=CC2OC3CC4OC(=O)C=CC=CC(C(C)O)OCC(O)C5(C)OC5C(=O)OCC2(CC1O)C4(C)C31CO1 (stereo unspecified)	PGC1a acetyl inh 87.1 (no result: RAD54 branch)
Cc1ccc(CS(=O)(=O)Cc2ccc(C(=O)N3CCC4(CC3)OCCO4)o2)cc1	none
COc1ccc(CN2CCN(Cc3ccccc3F)CC2)cc1	INS-1E GSIS act 43.5
O=C(O)[C@@H]1[C@@H](CO)[C@@H]2Cn3c(ccc(-c4ccncc4)c3=O)[C@H]1N2C(=O)C1CC1	none (no result: RAD52 inh, RAD54 branch, AF4-AF9 inh, PGC1a acetyl inh, ERAP1 HTS inh)
Cc1ccc(CS(=O)(=O)CCC(=O)N2CCC3(CC2)OCCO3)cc1	PGC1a acetyl inh 44.2 (no result: AF4-AF9 inh)
COC(=O)[C@H]1[C@H](CO)[C@H]2Cn3c(ccc(-c4ccccc4F)c3=O)[C@@H]1N2	none (no result: PGC1a acetyl inh)
CC1CCOC(=O)C=CC=CC(=O)OC2CC3OC4C5OC5(C)C(O)CC4(COC(=O)C1O)C2(C)C31CO1 (stereo unspecified)	PGC1a acetyl inh 76.8 (no result: INS-1E GSIS act, RAD54 branch)
CC(O)C1C=CC=CC(=O)OC2CC3OC4C5OC5(C)C(O)CC4(COC(=O)C(O)C(C)CCO1)C2(C)C31CO1 (stereo unspecified)	PGC1a acetyl inh 86.9 (no result: RAD54 branch)
CNC(=O)OCc1n(C)cc[n+]1C	ERAP1 HTS inh 83.7 (no result: RAD54 branch, PGC1a acetyl inh)
